Results published in the supplement of paper PMC12636033.
± gives the standard deviation of the averaged measurements. Over roughly 33,000 sequences, “E-score (rank enrichment, -0.5 to 0.5)” has its median near -0.0068; the highest 2% begin near 0.24. The full list was thinned out, with the highest values kept by preference.

test system: muMax20 (Max(13-93) K31hArg/K57hArg, M65Nle); assay: PBM 8-mer E-score (E-score (rank enrichment, -0.5 to 0.5)); higher = stronger preferential binding
Procedure: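 Protein binding microarray (universal PBM chip covering all 10-mers in fixed probe flanks) with chemically synthesized human Max(13-93) bHLH-LZ analogs (not full-length Max) bearing noncanonical residues (hArg, Tha, Aib, Nle at 65) and aromatic Cys staples. Read-out per 8-mer (and its reverse complement): E-score (rank-based enrichment, -0.5 to 0.5) and Z-score of median probe intensity.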

Row | Sequence | PBM 8-mer E-score
1 | CCGTAGTC | -0.131 ± 0.045
2 | ACGTGACT | 0.234 ± 0.088
3 | GATAAACA | 0.136 ± 0.05
4 | GGGCGCCC | -0.131 ± 0.0098
5 | CTACTATC | 0.132 ± 0.0082
6 | CGCAAGTC | -0.182 ± 0.004
7 | AGTTGAAG | 0.0533 ± 0.067
8 | CACATGTC | 0.12 ± 0.087
9 | AATAAACA | 0.171 ± 0.075
10 | ATATTGAA | 0.161 ± 0.022
11 | CCACAACA | -0.0271 ± 0.0066
12 | AGTTAGTA | 0.27 ± 0.033
13 | CAAGAACA | -0.0329 ± 0.2
14 | CATATTAC | 0.0522 ± 0.03
15 | GGTTAGTA | 0.0601 ± 0.091
16 | ATGTGGCA | 0.0287 ± 0.095
17 | CATGCATA | 0.19 ± 0.13
18 | AAAAAATA | 0.271 ± 0.019
19 | CAAGATAA | 0.253 ± 0.064
20 | ATAACCGG | -0.0406 ± 0.073
21 | CATATAAG | 0.154 ± 0.076
22 | CATTAACA | 0.22 ± 0.1
23 | ACACACGA | 0.188 ± 0.037
24 | GATAATCA | 0.311 ± 0.07

Row | Sequence | PBM 8-mer E-score
25 | AGTGAGGG | -0.0244 ± 0.062
26 | CCATGTAC | 0.0415 ± 0.16
27 | GAGTGGAA | -0.00431 ± 0.092
28 | CTAACATC | 0.042 ± 0.045
29 | CTAAAGCA | 0.0825 ± 0.012
30 | CCTTGCGC | -0.034 ± 0.012
31 | ACATACAC | 0.165 ± 0.057
32 | ACGTGCTA | 0.278 ± 0.041
33 | GGATGGGA | 0.00739 ± 0.13
34 | ATTTTGAA | 0.253 ± 0.084
35 | GCACGTCC | -0.0223 ± 0.063
36 | AACTGGGT | -0.078 ± 0.061
37 | CCATGTTA | 0.109 ± 0.039
38 | TCGTGCAA | 0.0413 ± 0.0064
39 | GCGTGTCA | 0.149 ± 0.2
40 | AATAACAG | 0.0596 ± 0.12
41 | ATAAGGTA | 0.244 ± 0.019
42 | CCGTGCTA | -0.0534 ± 0.02
43 | TAAGATAA | 0.0507 ± 0.17
44 | ACATGTGA | 0.313 ± 0.063
45 | CATCGGGC | -0.209 ± 0.08
46 | AGTTATAT | 0.244 ± 0.012
47 | AAACTATG | -0.057 ± 0.1
48 | CATATACC | 0.0712 ± 0.07

Row | Sequence | PBM 8-mer E-score
49 | AAAACAGT | 0.252 ± 0.029
50 | ACGTGTTG | 0.299 ± 0.081
51 | GCATGTAC | 0.15 ± 0.081
52 | AATATTGC | 0.138 ± 0.076
53 | CAACGGCC | -0.206 ± 0.059
54 | AACACGTC | 0.091 ± 0.002
55 | AAGATTCC | 0.00605 ± 0.027
56 | AACATTGG | -0.0243 ± 0.2
57 | CCCTTAGC | -0.0766 ± 0.14
58 | CCGTGTCA | -0.0799 ± 0.0084
59 | GTTAGTTA | 0.251 ± 0.048
60 | TAAAAACA | 0.171 ± 0.018
61 | GACCGTGC | -0.11 ± 0.054
62 | CGTTATAC | 0.036 ± 0.026
63 | CCTACAAC | 0.13 ± 0.0096
64 | GAAATCAA | 0.0452 ± 0.11
65 | AATTGCTC | -0.0189 ± 0.0015
66 | GTCGCGCA | -0.0658 ± 0.12
67 | CAATTCAA | 0.0283 ± 0.0014
68 | AACTCCTT | 0.132 ± 0.07
69 | GGGTGTTA | 0.0328 ± 0.0072
70 | ACAACATG | 0.265 ± 0.008
71 | ATTAAAAC | 0.269 ± 0.022
72 | AATATATC | 0.0912 ± 0.07

Row | Sequence | PBM 8-mer E-score
73 | AATTAAGA | 0.253 ± 0.013
74 | CCGAAAAG | 0.0771 ± 0.15
75 | AAATGTGT | 0.175 ± 0.1
76 | TCAGTAAA | 0.013 ± 0.12
77 | CATATTTA | 0.288 ± 0.0037
78 | GATATTTA | 0.104 ± 0.032
79 | ACAAATAT | 0.185 ± 0.027
80 | ATGGGCGC | -0.129 ± 0.1
81 | AGCGGCCA | -0.227 ± 0.059
82 | AAGTTCTC | -0.179 ± 0.0056
83 | CCATAGCA | 0.0753 ± 0.09
84 | CATATACA | 0.254 ± 0.031
85 | AATGTCTC | 0.00715 ± 0.052
86 | CTTATATA | 0.226 ± 0.043
87 | ACGTGTCA | 0.278 ± 0.094
88 | ATACGATA | 0.244 ± 0.053
89 | GGTGGTAA | 0.0953 ± 0.084
90 | AAGGCGGA | -0.113 ± 0.044
91 | AAAAGTAA | 0.12 ± 0.033
92 | GTTTTGTA | 0.254 ± 0.012
93 | AGTATACC | 0.077 ± 0.053
94 | ATGTTGCA | 0.122 ± 0.029
95 | ATTACTCC | 0.182 ± 0.07
96 | AATAAAAG | 0.281 ± 0.011

Row | Sequence | PBM 8-mer E-score
97 | TAACTTGA | 0.033 ± 0.066
98 | CTGATTAA | 0.0981 ± 0.079
99 | TATAACAA | 0.258 ± 0.015
100 | GGTGTGTA | 0.159 ± 0.11
101 | GAGTGACC | -0.141 ± 0.015
102 | ATTCCCGC | -0.0964 ± 0.2
103 | AATTACGC | 0.0652 ± 0.043
104 | CTCGGTTC | -0.185 ± 0.018
105 | GTGTATAA | 0.1625 ± 0.0011
106 | CTACTATA | 0.249 ± 0.062
107 | ATGTCCGC | -0.126 ± 0.088
108 | CCCACCCG | 0.186 ± 0.028
109 | AAAAAACA | 0.272 ± 0.11
110 | CTTCGCAC | 0.163 ± 0.037
111 | CAGATCAA | -0.0923 ± 0.011
112 | AGGGCGAT | -0.119 ± 0.015
113 | ATGTTACC | 0.106 ± 0.016
114 | CTAGGTGA | 0.108 ± 0.032
115 | CCACCAAG | -0.0933 ± 0.014
116 | ACCGGTGG | -0.147 ± 0.06
117 | CCACCCCC | -0.12 ± 0.084
118 | ATGGGCGG | 0.009 ± 0.039
119 | AAGTGTCG | 0.0406 ± 0.12
120 | CCAGCTCG | -0.23 ± 0.058

Row | Sequence | PBM 8-mer E-score
121 | ATACAACG | 0.203 ± 0.026
122 | AACACATG | 0.317 ± 0.053
123 | CCTGTATA | 0.116 ± 0.042
124 | ACATGGCG | 0.175 ± 0.045
125 | CTATAAAA | 0.0172 ± 0.079
126 | ATTACTAC | 0.2513 ± 0.0025
127 | ATAGTAAT | 0.158 ± 0.027
128 | ACGTGAGT | 0.2594 ± 0.0012
129 | GACGTGAA | -0.111 ± 0.032
130 | ACTCGCTA | -0.111 ± 0.17
131 | AACTTCGA | 0.0671 ± 0.04
132 | CGATATAG | 0.044 ± 0.12
133 | ATCACATG | 0.296 ± 0.11
134 | TACACCAA | -0.0765 ± 0.027
135 | ATGGCATG | 0.0857 ± 0.18
136 | ACAACAAG | 0.262 ± 0.017
137 | CCTTTTCA | 0.295 ± 0.091
138 | ACAGAGGG | -0.155 ± 0.0044
139 | ACGCTACA | 0.255 ± 0.047
140 | AACGGCCC | -0.263 ± 0.018
141 | GAGCAGCC | -0.196 ± 0.0049
142 | CAGTAGAC | -0.021 ± 0.044
143 | CATAACGA | 0.0556 ± 0.017
144 | AATGCTGA | 0.088 ± 0.064

Row | Sequence | PBM 8-mer E-score
145 | ACCGCGTA | 0.0588 ± 0.11
146 | GTATATTA | 0.28 ± 0.025
147 | TATGTTGA | 0.238 ± 0.044
148 | AAACTAAC | 0.121 ± 0.026
149 | CTTATGGA | -0.0576 ± 0.026
150 | AGTTAGCA | 0.0279 ± 0.055
151 | GTGCCCTA | -0.0334 ± 0.02
152 | ATATACAT | 0.247 ± 0.032
153 | ATAAAGAG | 0.181 ± 0.089
154 | ACCCAATA | 0.132 ± 0.054
155 | AATAGGTA | 0.251 ± 0.073
156 | AAAGTCTG | 0.032 ± 0.042
157 | CAAATACC | 0.0739 ± 0.027
158 | ATCAACAG | 0.116 ± 0.0076
159 | TAATGCCA | 0.142 ± 0.036
160 | AGACAACA | 0.0868 ± 0.027
161 | ACAACAAC | 0.125 ± 0.024
162 | CGCTCGCA | -0.00112 ± 0.055
163 | GATAAAAC | 0.203 ± 0.078
164 | AATTATTG | 0.191 ± 0.012
165 | CCGAGCGA | -0.223 ± 0.081
166 | ACAACATA | 0.0952 ± 0.11
167 | AAAAGACA | 0.237 ± 0.011
168 | GTTATACA | 0.195 ± 0.095

Row | Sequence | PBM 8-mer E-score
169 | GCAGATGA | 0.0628 ± 0.064
170 | AAGATAAG | 0.15 ± 0.031
171 | AACCCGGA | -0.327 ± 0.033
172 | GTACTACA | 0.262 ± 0.072
173 | AAGATTTG | 0.0326 ± 0.071
174 | AGCGTGAG | 0.0998 ± 0.075
175 | CAGTATGA | 0.138 ± 0.084
176 | CTACTTCA | 0.00799 ± 0.001
177 | ATAGAGCA | -0.146 ± 0.024
178 | ATTTGAAA | 0.203 ± 0.025
179 | AACGAGGT | -0.0494 ± 0.052
180 | GACAACAA | 0.125 ± 0.046
181 | GTGCATCA | 0.145 ± 0.039
182 | ATGTGTGG | 0.104 ± 0.095
183 | AAACCCAA | 0.265 ± 0.0051
184 | AGGTACAA | 0.128 ± 0.024
185 | AAAGTATT | 0.221 ± 0.0025
186 | ACGTATTG | 0.0861 ± 0.067
187 | ATCGTCGA | -0.133 ± 0.025
188 | ACACACGG | 0.00898 ± 0.047
189 | AAATATTC | 0.249 ± 0.0014
190 | GGCAGAAA | 0.135 ± 0.072
191 | CAATTTCG | 0.0689 ± 0.083
192 | AATAAGGG | 0.11 ± 0.12

Row | Sequence | PBM 8-mer E-score
193 | GCGTGCAC | 0.208 ± 0.024
194 | GGAACGAC | -0.0812 ± 0.036
195 | GGGCGGGA | 0.256 ± 0.051
196 | ATACTTTG | 0.107 ± 0.036
197 | CGAATATA | 0.237 ± 0.065
198 | AGGTGTTG | -0.0311 ± 0.062
199 | CCCATGGC | -0.167 ± 0.041
200 | ACATACAG | 0.242 ± 0.017
201 | AGGCCGTC | -0.184 ± 0.049
202 | ATATATTA | 0.225 ± 0.056
203 | GATAGTAA | 0.0883 ± 0.11
204 | GTGCTAGA | 0.0749 ± 0.058
205 | ATTCGACG | 0.0309 ± 0.1
206 | GACATGGA | -0.0732 ± 0.1
207 | AATCCTGA | -0.167 ± 0.053
208 | AAAAACGC | 0.0604 ± 0.015
